# Reference: ChEMBL document CHEMBL4513216, “Probing the Open Global Health Chemical Diversity Library for Multistage-Active Starting Points for Next-Generation Antimalarials” (ACS Infect Dis, 2020)
# Screen size: about 65,000 compounds; about 2,100 (3.2%) showed an effect of 50% or more. The median lay at about -52%. The sample holds strong results, similar compounds and a random draw of the others, so the mix is not that of the screen.
# Tested on: Plasmodium falciparum
# Experiment: Screen against P. falciparum Asexual Blood Stage (ABS), at 5uM
# Format: functional, Dd2
# Details: tested at 5 uM
row,SMILES,INHIBITION [%]
1,O=C(Nc1ccc(F)cc1)N1CCC(CO)(Nc2ccccc2)CC1,-40.85
2,Cc1cnn(CCNCc2csc(-c3ncccn3)n2)c1,71.5
3,Cc1ccc([C@]2(O)CC[C@H]3CN(Cc4ccncc4)C[C@H]32)nc1,-23.8
4,Cn1ccnc1CNC1CCCOc2c1ccc1ccccc21 (stereo not drawn),77.2
5,Cc1cc(C(=O)N[C@H]2COC[C@@H]2N2CCOCC2)c2ccc(F)cc2n1,-31.3
6,CC(C)N1CCC2(CCCN(c3nccc(C(F)(F)F)n3)C2)CC1,81.9
7,Fc1cnccc1CN1CCC2(CCN2c2ncccn2)C1 (stereo not drawn),-10.7
8,COc1ccnc(CN2CCCC(CCc3ccc(F)cc3)C2)c1OC (stereo not drawn),88.9
9,COc1cc(C2SCC(=O)Nc3ccsc32)cc(OC)c1OC (stereo not drawn),-0.914
10,Cn1cc(CN2CCCC(CCc3ccccc3C(F)(F)F)C2)cn1 (stereo not drawn),87.9
11,CCS(=O)(=O)N1CCC2(C1)C(=O)N(C)CCN2Cc1ccncc1 (stereo not drawn),-177
12,CCC(CN1CCN(C)CC1)NC(=O)C1(c2cccc(F)c2)CC1 (stereo not drawn),77.1
13,c1cc(CNCc2ccnc(N3CCCC3)c2)c2c(c1)OCCCO2,-20.5
14,Cc1nc(CN2CCOCC3(CCN(c4ncccn4)C3)C2)cs1 (stereo not drawn),-42.9
15,CNC(=O)CN1C(=O)CCC12CCCN(Cc1ccccn1)C2 (stereo not drawn),-14.2
16,c1cc(N2CCC(CN3CCOCC3)CC2)c2sccc2n1,92.3
17,CC(C)N1CCOCC2(CN(Cc3ccccn3)CCO2)C1 (stereo not drawn),-62.4
18,CCCS(=O)(=O)N1CCc2c(COCC)cncc2C1,-24.8
19,c1cnc(N2CCCC3(COCCN(CC4CC4)C3)C2)nc1 (stereo not drawn),37.4
20,Cn1nc(CN2CCCCC(N)C2)c2c(Cl)cccc21 (stereo not drawn),66.2
21,COCC1CC2(CCN(c3ccccn3)CC2)CN1C(C)C (stereo not drawn),-41
22,CN1CCN(C(=O)Cc2csc(-c3ccsc3)n2)C(c2ccccc2)C1 (stereo not drawn),-7.38
23,Cc1nc(CN2CCN(C(=O)COc3c(C)ccc(C)c3C)CC2)no1,-66.3

row,SMILES,INHIBITION [%]
1,c1cncc(N2CCOCC3(CN(Cc4cccs4)CCO3)C2)c1 (stereo not drawn),-41
2,CC(Cc1ccc(Cl)cc1)NC(=O)Nc1cnn(CC(N)=O)c1 (stereo not drawn),22.5
3,Cc1ccc(CN2C[C@@H]3CCCO[C@@H]3[C@H](N(C)Cc3ccco3)C2)s1,74.2
4,Cn1cccc1C(=O)N1C[C@H]2CN(Cc3cccnc3)C[C@H]2C1,31.3
5,CCC(CNC1CCN(C(=O)N(C)C)CC1)Oc1ccccc1C (stereo not drawn),73.2
6,CCC(NCc1ccccc1C)c1ccccc1OCC(=O)NC (stereo not drawn),80
7,O=S(=O)(c1ccccc1)N1C[C@@H]2CCN[C@@H]2C1,24.4
8,Cn1ccc2c(C(=O)NC3CN4CCC3CC4)cccc21 (stereo not drawn),3.44
9,c1cnc(NC[C@H]2OC[C@@H]3CCN(Cc4cccnc4)C[C@@H]32)nc1,-37.6
10,COc1cnc(N2CC(N3CCOCC3)C2)nc1-c1ccnn1C,75.3
11,Cc1noc(C)c1CC(=O)N1CCN(Cc2cscn2)CC1,-151
12,CN1CCCCC1c1ncc2c(n1)CCN(Cc1ccc(F)cc1)C2 (stereo not drawn),86.4
13,CCOCCC(=O)N1C[C@@H]2CC[C@H]1CN(Cc1ccncc1)C2,-31.8
14,O=C1CSC(c2ccncc2)c2c[nH]nc2N1 (stereo not drawn),-101
15,COCCO[C@@H]1C[C@H]2CN(C(=O)c3cccnc3)CCN2C1,-84.1
16,Cc1ccccc1C1(CN)CCCCC1,91
17,CN1CCC(NCC(O)c2cccc(OCc3ccccc3)c2)CC1 (stereo not drawn),90.7
18,c1ccc(CN2CC[C@@H]3[C@@H](CO[C@@H]3CNc3ncccn3)C2)nc1,-169
19,CC(Cn1cccn1)NCc1nc(-c2cccs2)no1 (stereo not drawn),-230
20,Cc1cc(Cl)ccc1S(=O)(=O)NCC(C)N1CCN(C)CC1 (stereo not drawn),74.3
21,CCc1c(C)[nH]c(C2(N)CCCC2)nc1=O,-43.5
22,O=C([C@H]1C[C@H]2OCC[C@H]2N(Cc2cccnc2)C1)N1CCCCO1,-141
23,CCCN1CC2(CCN(c3ncc(F)cn3)CC2)CC1C(=O)O (stereo not drawn),-31.5

row,SMILES,INHIBITION [%]
1,Cc1cccc(Nc2cccc(C3CCCN(Cc4ncc[nH]4)C3)n2)n1 (stereo not drawn),89.4
2,COCCN1C[C@@H]2CC[C@H]1CN(Cc1ccc3ccccc3n1)C2,21.2
3,COCCC1(CNC(=O)Nc2ccnc(C)c2)CCCC1,72.6
4,Cc1nc(NCCC23CCCN2CCC3)cc(C2CCNCC2)n1,-50.1
5,CN1CCCC(Cc2nccnc2Cl)CC1 (stereo not drawn),5.74
6,Cc1cnn(CCNCc2ccccc2OCc2cccnc2)c1,71.5
7,CN1CCO[C@H]2CN(C(=O)c3ccncc3F)C[C@H]21,-54.5
8,COc1cccc(C2=CCN(CCN3CCOC3=O)CC2)c1,-8.54
9,CCOCCCNC(=O)c1cn(C(C)(C)C)c2ncccc12,-151
10,c1cncc(OC[C@@]23CCC[C@@H]2CN(C2CCOCC2)C3)c1,3.99
11,CCCn1cc(C(=O)NCCS(N)(=O)=O)c2ccccc21,-25.6
12,COc1cc(OC)c(C2SCC(=O)Nc3n[nH]cc32)cc1OC (stereo not drawn),-189
13,CN(C)C[C@]12COC[C@H]1CN(Cc1ccc3ccccc3n1)C2,27.2
14,COc1ccc(C(NCc2cccc(O)c2)C2CC2)cc1 (stereo not drawn),83.6
15,Cc1sc2c(C3CCCN(C)C3)nc(C)n2c1C (stereo not drawn),42.7
16,Cc1cccc(CN2C(=O)C[C@H]3[C@@H]2CCN3Cc2cccs2)n1,-76.6
17,CCOc1ccc(CNCCCn2ccnc2)cc1Br,80.1
18,Cc1cnn(CC(C)NCc2ccc(C#N)cc2)c1 (stereo not drawn),-64.7
19,O=C(Nc1ccc(Cl)cn1)C1CCCN(CCc2ccncc2)C1 (stereo not drawn),71.9
20,CCCN1C[C@@H]2CC[C@H]1CN(C(=O)Cn1c(C)cc(C)nc1=O)C2,-79.2
21,COCCN1CCC12CCN(c1ncccn1)C2 (stereo not drawn),-86.1
22,COc1ncccc1CN1CC[C@H]2O[C@H](c3nnc(C)o3)CC[C@H]21,-73.1
